Shown are actives, neighbours in structure and some others; about 6.6% of the full set was active somewhere.
Spn MK inh: inhibitors of Streptococcus pneumoniae mevalonate kinase; purified MK, PK/LDH-coupled NADH absorbance 340 nm; inhibition, % at 10 µM; 65,000 compounds, 0.48% hits; AID 555;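 active means ranked among the strongest by inhibition in the single 10 µM screen, a fixed top-ranked set picked for dose follow-up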
NADH enzymes: inhibition of NAD/NADH coupling enzymes, library profiling. AID 774. coupled PK/LDH NADH assays, four targets. IC50, µM (titrated, usually from 10 µM), inactives show at the top dose inhibition. 65,000 compounds, 0.02% hits;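 active means single-dose screening hits from any of four coupled enzyme assays that gave an IC50 when retested across doses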;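 further: the DPM-DC format reads NADH fluorescence rather than 340 nm absorbance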
DPM-DC inhibit: inhibitors of Streptococcus pneumoniae diphosphomevalonate decarboxylase. AID 556. calls only at 10 µM. purified DPM-DC, PK/LDH coupled NADH fluorescence. 65,000 compounds, 0.49% hits;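 active means the 320 compounds with the highest percent inhibition in the single-dose primary screen, excluding strongly autofluorescent ones, cut at about 32% in these data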;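 further: kinetic rate of NADH fluorescence loss reporting ADP formed by the decarboxylase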
Autofluor 339: intrinsic fluorescence of library compounds, ex339/em460 – biochemical, MLSMR library, data from DPM-DC assay, artefact control, profiling panel; compound autofluorescence, ex339/em460 nm, NADH buffer; stronger effect = higher value; 1 = no-compound wells, NADH background; fluorescence fold increase at 10 µM; 65,000 compounds, 5.5% hits; AID 709;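 active means at 10 µM, mean starting fluorescence two-fold or more over control wells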;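 further: signal is the first read of a kinetic run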
Spn PMK inh: S. pneumoniae PMK inhibition | purified PMK, PK/LDH-coupled NADH absorbance 340 nm | 65,000 compounds, 0.49% hits | inhibition, % at 10 µM;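 active means top-ranked compounds by inhibition in the single 10 µM screen, taking a fixed number of the strongest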;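 further: 0% = full reaction with DMSO carrier and 100% = background rate without enzyme reaction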
An asterisk follows results filed as active; i = inactive; . = no result given; + = active, no number.

SMILES	Spn MK inh	NADH enzymes	DPM-DC inhibit	Autofluor 339	Spn PMK inh
COc1ccc2oc(C(=O)C3CC3)c(N)c2c1	2	10%	i	2.1*	8
Cc1cc(C)n(-c2nc(NCCO)c3c4c(sc3n2)CCCC4)n1	2	4%	i	1.6	9
CN1CCN(S(=O)(=O)c2cccc(S(=O)(=O)c3ccc(Cl)c(Cl)c3)c2)CC1	13	13%	i	1.1	25*
CC12C=CC3(CN(Cc4ccccc4)C(=O)C3C1C(=O)NC1CC1)O2 (stereo unspecified)	5	11%	i	1	28*
COc1ccc(-c2cc(C(F)F)n3ncc(C(=O)N4CCSCC4)c3n2)cc1	15	12%	.	3.5*	8
CCOC(=O)CNc1c(-c2ccc(F)cc2)nc2cnccn12	8	13%	.	2.3*	18
COc1ccccc1N1CCN(C(=O)c2ccc(Br)s2)CC1	9	3%	i	1	0
COc1ccc(OC)c(C(=O)CSc2nnc(Cc3cccs3)n2C)c1	11	7%	i	1.1	7
CCCCCCNC(=O)C(C#N)c1nc2ccccc2nc1N1CCOCC1 (stereo unspecified)	8	8%	i	1.6	13
CN(Cc1ccccc1)Cc1c(F)cccc1F	52*	17%	i	1.1	0
O=C(COC(=O)c1ccco1)NC1CCCCC1	0	8%	i	1	25*
Cc1csc(NC(=O)C2CCCO2)n1 (stereo unspecified)	0	2%	i	0.97	12
COC(=O)C(CC(C)C)Oc1ccc2c(C)cc(=O)oc2c1 (stereo unspecified)	3	7%	i	1.7	0
O=C(c1ccccc1C(F)(F)F)N1CCN(S(=O)(=O)c2ccccc2)CC1	4	4%	i	1.1	9
CCN(CC)c1ccc(C2C(C(=O)Nc3ccccn3)=C(C)NC3=C2C(=O)CC(C)(C)C3)cc1 (stereo unspecified)	3	6%	i	1.6	4
COc1ccccc1N1CCN(C2CCN(C(=O)c3cccs3)CC2)CC1	56*	19%	i	1	2
CCOC(=O)c1c(C)n(C)c2ccc(O)c(CN3CCC(C)CC3)c12	48*	18%	i	1.1	7
Cc1cccc(NC(=O)c2cc3n(n2)C(C(F)(F)F)CC(c2ccc4c(c2)OCO4)N3)c1 (stereo unspecified)	0	3%	i	0.98	17
COc1ccc(CN2CCN(c3cc(C)nc4c5c(C)cc(C)nc5nn34)CC2)cc1F	11	8%	.	3.9*	5
Cc1cc(NC(=O)c2cnn3c(C(F)F)cc(-c4ccccc4)nc23)no1	0	1%	i	1.2	0
O=C(O)c1cccn2c(=O)c3ccccc3nc12	13	54µM*	+	1.4	11
Nn1c(SCC(=O)Nc2cccc(F)c2)nnc1C1CCCCC1	7	5%	i	1.1	9
C/C(=N\O)c1ccc2c3ccccc3n(C)c2c1	11	10%	i	2.7*	1
Cc1ccc(CNC(=O)C2CCN(S(=O)(=O)c3c(C)noc3C)CC2)cc1	+	5%	i	1	19
CCOc1ccc(S(=O)(=O)Nc2ccccc2SC)c2cccnc12	3	1%	i	1.2	0
SMILES	Spn MK inh	NADH enzymes	DPM-DC inhibit	Autofluor 339	Spn PMK inh
COc1cc(NS(C)(=O)=O)c(OC)cc1NC(=O)c1cccc(F)c1	8	8%	i	1.1	15
CCOC(=O)/C=C1\SCC(=O)N1CCOc1cccc(Br)c1	2	6%	i	1	16
Nc1c(C(=O)Nc2ccc(Cl)cc2)oc2ccccc12	6	11%	.	2.1*	16
Cc1cc(C)n2nc(C(=O)NCc3ccco3)nc2n1	5	5%	i	1	0
CC1=C(C(=O)OCCOc2ccccc2)C(c2ccc(C)o2)C2=C(CC(C)(C)CC2=O)N1 (stereo unspecified)	6	6%	i	1.2	3
COc1cc(CNC2CCCC2)cc(OC)c1	41*	14%	i	1.1	0
CCOc1ccc2oc(-c3ccccc3)c(C(=O)N3CCN(C)CC3)c2c1	0	0%	.	2.2*	0
CCOC(=O)c1cc(C#N)c(NCc2ccccc2)nc1C	0	2%	i	1.7	5
CCOC(=O)c1cnn2c(C)cc(-c3ccc(F)cc3)nc12	0	3%	.	2.2*	5
O=C1c2ccccc2NC2CCCCCN12 (stereo unspecified)	9	3%	.	3*	13
COCCNc1oc(-c2ccc(Cl)cc2)nc1C#N	0	5%	.	2.4*	10
CCn1c(Sc2ccc(N)cc2Cl)nc2ccccc21	0	0%	i	1.1	0
O=C(NC(Cc1ccccc1)C(=O)NCc1ccccn1)c1ccco1 (stereo unspecified)	0	1%	i	1.1	2
C=CCn1c(COc2ccccc2)nnc1SCC(=O)O	7	7%	i	1.1	13
CCOC(=O)c1c(C)n(C)c2c(C)cc(O)c(OC(=O)CC)c12	6	2%	i	1.1	0
O=C(Nc1ccc2oc(-c3ccccc3)nc2c1)c1ccncc1	7	4%	i	1.1	6
COc1ccc(-c2cc(C(F)(F)F)nc(S(=O)(=O)CCC(=O)N3CCOCC3)n2)cc1	14	17%	i	2.8*	10
O=C(NCc1cccs1)c1cnc2ccccn2c1=O	0	3%	i	2*	4
Cc1cccc(OCCCCCn2ccnc2)c1	48*	16%	i	1.1	0
O=S1(=O)CC(O)C(Nc2ccccc2Cl)C1 (stereo unspecified)	13	4%	i	1.1	0
COc1ccc(CNc2oc(COc3ccc(Cl)cc3)nc2C#N)cc1	7	2%	i	1.1	0
CCn1c(=O)c2c3c(sc2n2c(SCc4ccc(F)cc4)nnc12)CCCC3	5	6%	i	1.1	4
Cc1ccc(CNC(=O)C2CCN(S(=O)(=O)N3CCOCC3)CC2)cc1	0	6%	i	1.1	19
CN(c1ccccc1C(=O)NCC1CCCO1)S(C)(=O)=O (stereo unspecified)	6	5%	i	1.2	7
Cc1ccc(N=C(c2cccs2)N2CCOCC2)cc1	6	4%	i	1.1	5
CC1=C(C(=O)Nc2cc(C)ccn2)C(c2ccc(C)cc2)C2=C(CCCC2=O)N1 (stereo unspecified)	5	3%	.	2.3*	0
CCOC(=O)c1c(C2COc3ccccc3O2)csc1NC(=O)c1ccco1 (stereo unspecified)	28	11%	i	3.2*	4
